Screening data deposited in PubChem BioAssay by National Center for Advancing Translational Sciences (NCATS).
IL1B secr inh: inhibitors of inflammasome signaling (IL-1 beta secretion) | actives 4.7% (n = 360,000) | THP-1 LPS/ATP IL-1B secretion, AlphaLISA, 16 h; active compounds read low | activity change, % at 57.5 µM; in the data active = activity change below about -50%; inconclusive = mostly about -30% to -49%
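Secreted IL-1B measured by AlphaLISA bead assay after 16 h compound exposure of THP-1 cells; compounds (final up to 57.5 uM) added 1 h before LPS (250 ng/mL) and ATP (1.25 mM) stimulation; lower signal means less secretion.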
CtBP-E1A blk: blocks the CtBP interaction with E1A | AlphaScreen GST-E1A/His-CtBP binding, 1536-well; active compounds read low | activity change, % (test concentration not listed) | actives 0.49% (n = 340,000) | AID 651724; in the data active = activity change below about -65%; inconclusive = mostly about -30% to -63%
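GST-E1A and His-tagged CtBP (125 nM each as 5X stock) were preincubated with pin-transferred compound for 2 h at 37 °C in the dark, then glutathione donor and nickel acceptor beads were added for 1 h before AlphaScreen reading.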
DT40 TDP1 no CPT: qHTS for Inhibitors of human tyrosyl-DNA phosphodiesterase 1 (TDP1): qHTS in cells in absence of CPT; DT40 Tdp1-/- hTDP1 cells, no CPT, ATP luminescence, 48 h; Potency, µM (series often up to 46.2 µM), without a hit: at the top dose activity change, negative = growth inhibition, hits mostly inhibitors; actives 15% (n = 420,000); also: potency is read from the fitted curve at half-maximal effect; nearly all actives have a fitted effect of over 55% in size
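Luminescent ATP content (CellTiter-Glo) served as the growth readout. Knockout chicken DT40 cells expressing human TDP1 were exposed to compounds without camptothecin for a minimum 48 hr at 37 °C.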
DT40 TDP1 CPT: DT40-hTDP1 cell growth loss with CPT; chicken DT40 Tdp1-/-;hTDP1 cells + 20 nM CPT, ATP luminescence, 48 h; Potency, µM (doses to about 46.2 µM), for the others: at the top dose activity change, negative = growth inhibition, most hits filed as inhibitors; AID 686979; actives 12% (n = 420,000); also: potency is read from the fitted curve at half-maximal effect; nearly all actives have a fitted effect of over 55% in size
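Cell growth measured by CellTiter-Glo luminescence after a minimum 48 h, 37 C compound exposure with 20 nM CPT in Tdp1-knockout DT40 cells stably expressing hTDP1, seeded 400/well; qHTS titration format.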
Six1-Eya2 blk: blocks human Six1 binding to Eya2. actives 0.56% (n = 360,000). AID 651725. activity change, % (test concentration not listed). Q15475+O00167. AlphaScreen GST-Six1/His-Eya2 binding, biochemical; active compounds read low; in the data active = activity change below about -65%; inconclusive = mostly about -30% to -63%
Target sequence (O00167 whole entry, looked up): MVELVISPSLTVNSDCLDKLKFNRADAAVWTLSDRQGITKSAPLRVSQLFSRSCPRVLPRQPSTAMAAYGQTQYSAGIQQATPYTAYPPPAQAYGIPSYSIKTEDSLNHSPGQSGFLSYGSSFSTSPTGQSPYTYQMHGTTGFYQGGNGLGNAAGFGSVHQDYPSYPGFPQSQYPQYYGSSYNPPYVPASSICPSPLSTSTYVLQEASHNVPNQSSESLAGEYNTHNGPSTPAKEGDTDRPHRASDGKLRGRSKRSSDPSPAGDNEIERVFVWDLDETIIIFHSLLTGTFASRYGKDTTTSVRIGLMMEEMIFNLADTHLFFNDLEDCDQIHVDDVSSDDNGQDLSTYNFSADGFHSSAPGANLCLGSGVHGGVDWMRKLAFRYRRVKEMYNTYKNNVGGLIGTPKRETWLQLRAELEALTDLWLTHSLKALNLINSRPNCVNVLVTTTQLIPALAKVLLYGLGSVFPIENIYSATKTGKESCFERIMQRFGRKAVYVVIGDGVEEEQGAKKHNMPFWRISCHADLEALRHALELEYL
Target sequence (Q15475 whole entry, looked up): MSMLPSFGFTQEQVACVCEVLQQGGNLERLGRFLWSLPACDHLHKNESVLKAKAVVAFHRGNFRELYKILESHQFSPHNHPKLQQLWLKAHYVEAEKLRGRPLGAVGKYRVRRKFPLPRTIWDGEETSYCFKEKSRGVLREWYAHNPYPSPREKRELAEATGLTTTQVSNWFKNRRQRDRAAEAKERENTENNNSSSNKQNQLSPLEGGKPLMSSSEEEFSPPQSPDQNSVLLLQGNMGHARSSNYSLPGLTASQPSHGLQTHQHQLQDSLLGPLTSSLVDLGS
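AlphaScreen luminescence read after one hour at 37 °C in darkness. Pin-transferred compounds met GST-Six1 and His-Eya2 protein (5X stock 250 nM/500 nM) plus glutathione donor and Ni-chelate acceptor beads (5X, 50 ug/mL).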
TDP1 inh: TDP1 (human) enzyme inhibition; Q9NUW8; recombinant TDP1, AlphaScreen DNA substrate cleavage; Potency, µM (doses to about 130 µM), without a hit: at the highest dose activity change, negative = inhibition, most hits filed as inhibitors; actives 0.28% (n = 350,000); AID 485290; also: potency is read from the fitted curve at half-maximal effect; nearly all actives have a fitted effect of over 40% in size
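E. coli-derived human Tdp1, 1 nM final. Cpd preinc 15 min RT; substrate 15 nM final, 5 min RT; AS bead mix 10 ug/ml final, 10 min RT. Signal loss = tyrosine-FITC cleavage. No-enzyme wells = max signal.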
An asterisk follows results filed as active; ? = inconclusive; . = no result given; [ ] = remark or other dose. An excerpt weighted towards active compounds, which were near 18% of everything screened. Unless noted, calls follow the shape of the dose curve; as a rule, active = well fitted curve in the direction sought with a large enough effect; inconclusive = small, poorly fitted or top-dose-only effect, or another doubt; inactive = no such curve, though single readings can be large; an effect the other way counts as inactive or inconclusive. % is scaled to controls: 0 for no effect and ±100 for the full control effect.

SMILES	IL1B secr inh	CtBP-E1A blk	DT40 TDP1 no CPT	DT40 TDP1 CPT	Six1-Eya2 blk	TDP1 inh
COc1cc2c(cc1OC)C1Cc3ccc(OC)c(OC)c3CN1CC2 (centres undefined)	-1.5	-5.1	7.31µM*	?	-5.6	3.1%
O=C(c1ccc(Cl)nc1)N1CCc2ccccc2C1	-9.4	4.2	-18.6%	-20.3%	-0.9	-0.7%
O=[N+]([O-])c1ccc(N2CCOCC2)nc1	0.3	1.1	-1.2%	-21.1%	2.4	-4.8%
COc1ccc(S(=O)(=O)N(C)c2ccc(C(=O)NCc3ccco3)cc2)cc1	-7.6	-0.4	?	?	-5.9	5.2%
COc1ccccc1NS(=O)(=O)c1ccc(-c2cc(C)no2)s1	56.4	.	7.31µM*	7.31µM*	2.4	0.4%
CN(C)C(=O)N1CCN(c2nc(-c3ccccc3)cs2)CC1	-23.0	-16.2	?	?	-5.9	.
c1ccc2oc(C3=NCCN3)cc2c1	.	.	-7.3%	-3.5%	.	-6.9%[56.1 µM]
Cc1cn([C@H]2C[C@H](O)[C@@H](CCC(=O)NCc3ccco3)O2)c(=O)[nH]c1=O	-0.1	-1.0	-19.0%	-3.7%	-12.6	.
COCc1cc(C)nc(SCC(=O)Nc2cccc(C)c2C)c1C#N	16.6	5.3	-5.2%	-21.0%	2.7	-2.6%
CN(C)c1ccc(NC(=S)NC(=O)/C=C/c2ccco2)cc1	3.2	2.6	-23.0%	1.4%	6.3	2.6%
O=C(NCC(c1ccco1)N1CCN(c2ccccc2)CC1)C1CCCCC1 (centres undefined)	-7.3	0.3	23.1µM*	?	1.3	.
O=C(Cc1ccc(Br)cc1)Nc1ccc(S(=O)(=O)N2CCCC2)cc1	.	.	.	.	.	0.6%
Cc1nc(NC(=O)CSc2nccn2C)sc1C(=O)N(C)C	-4.9	3.6	-8.8%	10.4%	3.9	0.2%
Cc1nn(C)c2c1c(-c1ccccc1)cc(=O)n2Cc1ccc(F)cc1	.	.	?	16.4µM*	.	-8.4%
Cc1cc(C)cc(N2C(=O)N(Cc3cccc(F)c3)c3ccccc3S2(=O)=O)c1	.	.	?	-27.5%	.	2.5%
Cc1ccccc1NC(=O)C(Cl)=C(Cl)Cl	-97.0*	1.9	23.1µM*	20.6µM*	8.7	0.0%
COc1cc(C(=O)Nc2nnc(CC(C)(C)C)s2)cc(OC)c1OC	.	.	?	13µM*	.	.
Cn1ncc([N+](=O)[O-])c1C(=O)Nc1ccc(Cl)cc1	?	-6.3	16.5%	-9.5%	-7.6	.
COc1ccc(C2C(C(=O)N3CCC(C)CC3)c3ccccc3C(=O)N2C)cc1 (centres undefined)	22.1	5.5	-25.5%	-22.6%	5.5	2.6%
CCN(CC(=O)Nc1ccc2c(c1)OC(F)(F)O2)Cc1nc2ccccc2c(=O)[nH]1	0.0	4.9	?	?	0.5	4.9%
O=C(NCc1ccc(F)cc1)c1ccc2oc(=O)n(Cc3ccccc3)c2c1	.	.	?	?	.	3.8%
O=C(NCC(c1ccco1)N1CCN(c2ccccc2F)CC1)c1cccs1 (centres undefined)	-2.4	-2.3	?	-26.5%	-2.0	.
Cc1cc(OCC(O)CN2CCc3ccccc3C2)ccc1Cl (centres undefined)	-61.7*	1.4	?	-6.8%	0.6	.
COc1ccc(NC(=O)C2CCN(c3cc(-c4ccccc4)nc4ncnn34)CC2)cc1OC	-58.4*	-19.0	23.1µM*	18.4µM*	-14.5	4.1%
O=C1SC(SCc2ccccc2)=N/C1=C\c1ccco1	-6.6	-4.0	-15.3%	7.8%	-21.2	-7.1%
SMILES	IL1B secr inh	CtBP-E1A blk	DT40 TDP1 no CPT	DT40 TDP1 CPT	Six1-Eya2 blk	TDP1 inh
C/C(=N\NC(=O)CSCc1ccccc1Cl)c1cc(O)ccc1O	39.5	-23.7	5.17µM*	6.51µM*	?	10.3%
O=C(Nc1ccc(S(=O)(=O)N2CCCCC2)cc1)c1ccc(=O)[nH]c1	91.3	-22.8	?	?	-5.2	-0.2%
CCCCCCCCCCCCCCCC(=O)C1=C(O)C(CO)OC1=O (centres undefined)	.	.	5.7%	-3.7%	.	20.7%
COc1ccc(-c2nc(C(N)=O)c3[nH]c(=O)n(-c4cccc(Cl)c4)c3n2)cc1OC	11.0	-0.1	20.6µM*	?	-5.1	5.2%
C/C(=N\NC(=O)c1c(Cl)cnn1C)c1cccnc1	25.2	-2.5	22.5%	6.5%	-0.5	1.1%
NNC(=O)c1cc(-c2ccc(N)cc2)nc2ccc(Br)cc12	-20.3	.	14.6µM*	?	5.0	6.3%
CCOC(=O)Cc1csc(NC(=O)c2ccc(C)cc2)n1	14.9	0.0	?	-15.6%	-0.3	-2.5%
CN(C)c1ccc(-c2csc(C(O)(c3ccccc3)C(F)(F)F)n2)cc1 (centres undefined)	-12.1	?	7.31µM*	10.3µM*	?	.
Cn1c(N)c(C(=O)COC(=O)c2cc3ccccc3cc2O)c(=O)n(C)c1=O	12.5	-1.0	-1.4%	-5.9%	-9.5	0.5%
CCn1c(SCc2ccccc2Cl)nc2nc3c(cc2c1=O)CCCC3	?	-2.5	23.1µM*	16.4µM*	-0.7	1.8%
Cc1cc(C)c(S(=O)(=O)NCc2ccncc2)c(C)c1	14.3	-0.7	7.31µM*	7.31µM*	-1.8	3.9%
